Measured values from PubChem BioAssay (NCI).
Compounds without any hit were thinned out: in the full panel of roughly 83,000, 20% have a hit.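 Testing used 96-well plates and a 48-hour single-concentration exposure. Example: -40 means 40% of the starting cells died.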 The source made the active and inactive calls. The calls were made as follows: active = growth percent below 10; inactive = the rest.

Key:
Assay in all cases: NCI-60 one-dose screen, 48 h (100 = growth as untreated, 0 = no growth, -100 = all killed)
[1] = system: EKVX NSCLC; settings: 10 µM unless noted
[2] = system: SN12C renal; settings: 10 µM unless noted
[3] = system: UO-31 renal; settings: 10 µM unless noted
[4] = system: TK-10 renal; settings: 10 µM unless noted
[5] = system: ACHN renal; settings: 10 µM unless noted
[6] = system: CAKI-1 renal; settings: 10 µM
[7] = system: CCRF-CEM leukemia; settings: 10 µM unless noted
[8] = system: MOLT-4 leukemia; settings: 10 µM unless noted
[9] = system: SR leukemia; settings: 10 µM unless noted
[10] = system: RPMI-8226 leukemia; settings: 10 µM unless noted
[11] = system: OVCAR-8 ovarian; settings: 10 µM unless noted
[12] = system: OVCAR-5 ovarian; settings: 10 µM unless noted
[13] = system: OVCAR-4 ovarian; settings: 10 µM unless noted
[14] = system: SK-OV-3 ovarian; settings: 10 µM unless noted
[15] = system: IGROV1 ovarian; settings: 10 µM unless noted
[16] = system: HS 578T breast; settings: 10 µM unless noted
[17] = system: NCI/ADR-RES ovarian; settings: 10 µM unless noted
[18] = system: A498 renal; settings: 10 µM unless noted

Measured: growth

CN1CCN(Cc2ccc(NC(=O)c3cncc(C#Cc4cnc5ccc(NC6CCOCC6)nn45)c3)cc2C(F)(F)F)CC1
active: [1] -4.66% | [2] 1.01% | [3] -43.7% | [4] -11.7% | [5] -95.5% | [6] -46.9% | [7] 3.15% | [8] 5.18% | [9] -37.8% | [10] -34.1% | [11] -52.4% | [12] 0.169% | [13] -29.1% | [14] -22.9% | [15] -21% | [16] -26% | [17] 7.41%

C[C@@H]1C[C@H]2C(=O)OCC(NC(=O)[C@H](Cc3cc(F)cc(F)c3)NC(=O)Nc3ccc(Cl)cc3F)C(=O)N3CCC[C@H]3C(=O)N3CCCC[C@H]3C(=O)N[C@@H](C)C(=O)N2C1 (stereo not given in full)
inactive: [1] 27.7% | [2] 18.2% | [3] 30% | [4] 52.8% | [5] 26% | [6] 21.5% | [7] 31.3% | [8] 33.2% | [9] 21.8% | [10] 12.8% | [11] 20% | [12] 31.9% | [13] 23.6% | [14] 27.5% | [15] 40.5% | [16] 32.7% | [17] 24%

COc1cc(OC)c(S(N)(=O)=O)cc1C(=O)/C=C/c1ccccc1
inactive: [1] 77.2% | [2] 11.3% | [3] 33.8% | [4] 19.9% | [5] 27.7% | [6] 30.2% | [7] 15.1% | [8] 29.2% | [10] 18.5% | [11] 65.3% | [12] 27.1% | [13] 77.7% | [14] 81.1% | [15] 25.7% | [16] 26.5% | [17] 48.3%
active: [9] 8.18%

Cc1cn(-c2cc(NC(=O)c3cncc(C#Cc4cnc5ccc(O[C@H]6CCOC6)nn45)c3)cc(C(F)(F)F)c2)cn1
inactive: [1] 89.9% | [2] 72% | [3] 55.7% | [4] 133% | [5] 87.7% | [6] 88.5% | [7] 95.6% | [8] 88.9% | [9] 47.8% | [10] 85.4% | [11] 92.6% | [12] 80.3% | [13] 90.1% | [14] 119% | [15] 65.3% | [16] 73.7% | [17] 101%

Nc1nc(-c2cccc([N+](=O)[O-])c2)c(N=Nc2cccc(Cl)c2)s1
inactive: [1] 41.9% | [2] 53.2% | [3] 33.5% | [4] 71.7% | [5] 48.6% | [6] 23.2% | [7] 36% | [8] 26.5% | [9] 31.4% | [10] 46.6% | [11] 41.4% | [12] 64.3% | [13] 49.2% | [14] 42.7% | [15] 33.8% | [16] 55% | [17] 38.9%

O=c1cc(-c2ccccc2)nc2sc(-c3c[nH]c4ccc(F)cc34)nn12
active: [13] -14.1% | [16] -4.32%
inactive: [1] 52% | [2] 56.6% | [3] 20.3% | [4] 50.9% | [5] 30% | [6] 60.5% | [18] 88.8% | [10] 71.9% | [11] 62% | [12] 77.2% | [14] 56.6% | [15] 85.4% | [17] 60.6%

Nc1n[nH]c2cccc(C#Cc3cccc(NC(=O)c4cccc(OC(F)(F)F)c4)c3)c12
active: [16] 1.43%
inactive: [1] 91% | [2] 39.7% | [3] 26.9% | [4] 97.1% | [5] 31.7% | [6] 48.3% | [18] 56.4% | [8] 35.4% | [9] 47% | [10] 57.2% | [11] 60.3% | [12] 50.7% | [13] 66.7% | [14] 105% | [15] 19.9% | [17] 57.1%

Nc1nc(-c2cccc([N+](=O)[O-])c2)c(N=Nc2ccccc2Cl)s1
inactive: [1] 79.6% | [2] 73.7% | [3] 63.8% | [4] 85.7% | [5] 63.2% | [6] 28.8% | [7] 66.8% | [8] 68.7% | [9] 59.1% | [10] 68.5% | [11] 56.8% | [12] 93.7% | [13] 63.1% | [14] 99.5% | [15] 74.8% | [16] 56.8% | [17] 59.9%

C/C(=N\NC(=O)CSc1nc2sc3c(c2c(=O)n1-c1ccccc1)CCC(C)C3)c1ccc(Cl)cc1 (stereo not given)
inactive: [1] 31.5% | [2] 29.2% | [3] 17% | [4] 32.8% | [5] 13.4% | [6] 12.8% | [7] 12.6% | [8] 14% | [10] 24.9% | [11] 18.8% | [12] 50% | [13] 29.3% | [14] 57.4% | [15] 19.2% | [16] 61.9% | [17] 12.4%
active: [9] 6.22%

Cc1ccc(Cc2cnc(NC(=O)/C(C#N)=C/c3ccc(-c4ccc(Cl)cc4)o3)s2)cc1
inactive: [1] 92.7% | [2] 97.4% | [3] 90.1% | [4] 120% | [5] 97.4% | [6] 83.8% | [7] 98.4% | [8] 103% | [9] 85.9% | [10] 94.3% | [11] 97.9% | [12] 100% | [13] 94.6% | [14] 90.9% | [15] 86.8% | [16] 102% | [17] 92.8%

COc1cc(-c2nc(SCc3ccc(C)cc3)[nH]c(=O)c2C#N)ccc1OCc1ccccc1
inactive: [1] 107% | [2] 116% | [3] 91.8% | [4] 101% | [5] 105% | [6] 95.2% | [7] 116% | [8] 129% | [9] 125% | [10] 105% | [11] 101% | [12] 105% | [13] 98.1% | [14] 108% | [15] 116% | [16] 107% | [17] 103%

CN1CCN(c2nc(-c3csc(-c4ccncc4)n3)cc3ccccc23)CC1
inactive: [1] 73.5% | [2] 70.4% | [3] 71.4% | [4] 75.9% | [5] 54.7% | [6] 58.7% | [7] 26.5% | [8] 40.6% | [10] 47.1% | [11] 84% | [12] 76.1% | [13] 84.9% | [14] 86.4% | [15] 56.8% | [16] 66.1% | [17] 68%
active: [9] -18.2%

CCOC(=O)/C(F)=C/C1CC1CCc1cccc(C(F)(F)F)c1 (stereo not given)
inactive: [1] 101% | [2] 104% | [3] 90.4% | [4] 99.5% | [5] 100% | [6] 89.4% | [18] 93.7% | [8] 104% | [9] 106% | [10] 102% | [11] 104% | [12] 100% | [13] 107% | [14] 99.8% | [15] 113% | [16] 103% | [17] 106%

O=C1Nc2ccc(Cl)cc2/C1=C/c1ccc(OCc2ccc(F)cc2)cc1
active: [7] -53.8%
inactive: [1] 90.9% | [2] 93.9% | [3] 86.4% | [4] 99% | [5] 103% | [6] 74.6% | [8] 93.4% | [9] 101% | [10] 69.8% | [11] 98.5% | [12] 94% | [13] 97.5% | [14] 101% | [15] 100% | [16] 101% | [17] 80.5%

CC(=O)Oc1ccc(CCN2C(=O)CSC2=S)cc1
inactive: [1] 97.3% | [2] 69% | [3] 76.8% | [4] 57.9% | [5] 93.6% | [6] 81.6% | [7] 57.9% | [8] 88.2% | [9] 68.9% | [10] 37.6% | [11] 103% | [12] 97.9% | [13] 93.8% | [14] 113% | [15] 103% | [16] 100% | [17] 96.4%

COc1ccc(-c2nc3cc(Cl)c(Cl)cc3n2CC(=O)N=Nc2c(O)[nH]c3ccccc23)cc1
inactive: [1] 72.4% | [2] 38.4% | [3] 76.9% | [4] 95.7% | [5] 50.8% | [6] 56.5% | [7] 39.9% | [8] 47.4% | [9] 66.4% | [10] 62.5% | [11] 78.4% | [12] 63% | [13] 75.1% | [14] 100% | [15] 52.9% | [16] 53.4% | [17] 44.3%

COc1cc2c3c(n(CCCNC4CCCC4)c(=O)c2cc1OC)-c1cc2c(cc1C3=O)OCO2
active: [1] -67.4% | [2] -60.9% | [4] -97% | [5] -95.5% | [10] -40.1% | [11] -70.2% | [12] -81.3% | [15] -48.7%
inactive: [3] 76.2% | [6] 11.7% | [18] 80.3% | [13] 71.9% | [14] 80.7% | [16] 93.3% | [17] 51.9%
